{"source": "the supplement of paper PMC4466140", "binders": {"B1": {"name": "unnamed (peptide)", "chain": "TPEIPPPLPPKIMVH"}}, "test_in_all_cases": "SPOT peptide array binding signal intensity (averaged, normalized) (arbitrary units (background-subtracted, floor 0; scale differs between SH3 domains)); higher = stronger binding of the SH3 domain to the peptide", "key": {"ScBbc1": {"molecular_target": "ScBbc1", "method_in_brief": "(§1)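 GST-fused SH3 domains from four yeast species were expressed in E. coli BL21(DE3), purified on glutathione Sepharose and incubated at 10 μg/ml overnight at 4°C in TBS-based blocking buffer on cellulose membranes carrying synthetic 15-mer peptides, with cysteines replaced by serines. Bound protein was detected with anti-GST antibody, an HRP anti-mouse secondary and luminol, then imaged and quantified with Genespotter. Binding signal is the normalized, background-subtracted spot intensity averaged over replicates, in arbitrary units that differ between domains.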"}, "ScBem1-D1": {"molecular_target": "ScBem1-D1", "method_in_brief": "as §1"}, "ScBzz1-D1": {"molecular_target": "ScBzz1-D1", "method_in_brief": "as §1"}, "ScBzz1-D2": {"molecular_target": "ScBzz1-D2", "method_in_brief": "as §1"}, "ScCyk3": {"molecular_target": "ScCyk3", "method_in_brief": "as §1"}, "ScFus1": {"molecular_target": "ScFus1", "method_in_brief": "as §1"}, "ScHof1": {"molecular_target": "ScHof1", "method_in_brief": "as §1"}, "ScHse1": {"molecular_target": "ScHse1", "method_in_brief": "as §1"}, "ScLsb1": {"molecular_target": "ScLsb1", "method_in_brief": "as §1"}, "ScLsb2": {"molecular_target": "ScLsb2", "method_in_brief": "as §1"}, "ScLsb3": {"molecular_target": "ScLsb3", "method_in_brief": "as §1"}, "ScLsb4": {"molecular_target": "ScLsb4", "method_in_brief": "as §1"}, "ScMyo3": {"molecular_target": "ScMyo3", "method_in_brief": "as §1"}, "ScMyo5": {"molecular_target": "ScMyo5", "method_in_brief": "as §1"}, "ScNbp2": {"molecular_target": "ScNbp2", "method_in_brief": "as §1"}, "ScPex13": {"molecular_target": "ScPex13", "method_in_brief": "as §1"}, "ScRvs167": {"molecular_target": "ScRvs167", "method_in_brief": "as §1"}, "ScSho1": {"molecular_target": "ScSho1", "method_in_brief": "as §1"}, "ScSla1-D1-D2": {"molecular_target": "ScSla1-D1-D2", "method_in_brief": "as §1"}, "ScSla1-D3": {"molecular_target": "ScSla1-D3", "method_in_brief": "as §1"}, "SpAbp1-D1": {"molecular_target": "SpAbp1-D1", "method_in_brief": "as §1"}, "SpBbc1": {"molecular_target": "SpBbc1", "method_in_brief": "as §1"}, "SpBzz1-D1": {"molecular_target": "SpBzz1-D1", "method_in_brief": "as §1"}, "SpBzz1-D2": {"molecular_target": "SpBzz1-D2", "method_in_brief": "as §1"}, "SpCyk3": {"molecular_target": "SpCyk3", "method_in_brief": "as §1"}, "SpHof1": {"molecular_target": "SpHof1", "method_in_brief": "as §1"}, "SpHof1-2": {"molecular_target": "SpHof1-2", "method_in_brief": "as §1"}, "SpHof1-3": {"molecular_target": "SpHof1-3", "method_in_brief": "as §1"}, "SpHse1": {"molecular_target": "SpHse1", "method_in_brief": "as §1"}, "SpLsb1": {"molecular_target": "SpLsb1", "method_in_brief": "as §1"}, "SpLsb4": {"molecular_target": "SpLsb4", "method_in_brief": "as §1"}, "SpMyo1": {"molecular_target": "SpMyo1", "method_in_brief": "as §1"}, "SpNbp2": {"molecular_target": "SpNbp2", "method_in_brief": "as §1"}, "SpPex13": {"molecular_target": "SpPex13", "method_in_brief": "as §1"}, "SpRvs167": {"molecular_target": "SpRvs167", "method_in_brief": "as §1"}, "SpSla1-D1-D2": {"molecular_target": "SpSla1-D1-D2", "method_in_brief": "as §1"}, "SpSla1-D3": {"molecular_target": "SpSla1-D3", "method_in_brief": "as §1"}}, "data": [{"binder": "B1", "values": [{"measurement": "SPOT peptide array binding signal intensity", "setting": "ScBbc1", "result": "≤ 0"}, {"measurement": "SPOT peptide array binding signal intensity", "setting": "ScBem1-D1", "result": "≤ 0"}, {"measurement": "SPOT peptide array binding signal intensity", "setting": "ScBzz1-D1", "result": "≤ 0"}, {"measurement": "SPOT peptide array binding signal intensity", "setting": "ScBzz1-D2", "result": 11}, {"measurement": "SPOT peptide array binding signal intensity", "setting": "ScCyk3", "result": "≤ 0"}, {"measurement": "SPOT peptide array binding signal intensity", "setting": "ScFus1", "result": "≤ 0"}, {"measurement": "SPOT peptide array binding signal intensity", "setting": "ScHof1", "result": 722}, {"measurement": "SPOT peptide array binding signal intensity", "setting": "ScHse1", "result": "≤ 0"}, {"measurement": "SPOT peptide array binding signal intensity", "setting": "ScLsb1", "result": 109}, {"measurement": "SPOT peptide array binding signal intensity", "setting": "ScLsb2", "result": "≤ 0"}, {"measurement": "SPOT peptide array binding signal intensity", "setting": "ScLsb3", "result": 6940}, {"measurement": "SPOT peptide array binding signal intensity", "setting": "ScLsb4", "result": 376}, {"measurement": "SPOT peptide array binding signal intensity", "setting": "ScMyo3", "result": 611}, {"measurement": "SPOT peptide array binding signal intensity", "setting": "ScMyo5", "result": 380}, {"measurement": "SPOT peptide array binding signal intensity", "setting": "ScNbp2", "result": 2}, {"measurement": "SPOT peptide array binding signal intensity", "setting": "ScPex13", "result": 1210}, {"measurement": "SPOT peptide array binding signal intensity", "setting": "ScRvs167", "result": 525}, {"measurement": "SPOT peptide array binding signal intensity", "setting": "ScSho1", "result": 1610}, {"measurement": "SPOT peptide array binding signal intensity", "setting": "ScSla1-D1-D2", "result": "≤ 0"}, {"measurement": "SPOT peptide array binding signal intensity", "setting": "ScSla1-D3", "result": "≤ 0"}, {"measurement": "SPOT peptide array binding signal intensity", "setting": "SpAbp1-D1", "result": "≤ 0"}, {"measurement": "SPOT peptide array binding signal intensity", "setting": "SpBbc1", "result": 0.5}, {"measurement": "SPOT peptide array binding signal intensity", "setting": "SpBzz1-D1", "result": 68}, {"measurement": "SPOT peptide array binding signal intensity", "setting": "SpBzz1-D2", "result": "≤ 0"}, {"measurement": "SPOT peptide array binding signal intensity", "setting": "SpCyk3", "result": "≤ 0"}, {"measurement": "SPOT peptide array binding signal intensity", "setting": "SpHof1", "result": "≤ 0"}, {"measurement": "SPOT peptide array binding signal intensity", "setting": "SpHof1-2", "result": 0.5}, {"measurement": "SPOT peptide array binding signal intensity", "setting": "SpHof1-3", "result": "≤ 0"}, {"measurement": "SPOT peptide array binding signal intensity", "setting": "SpHse1", "result": 148}, {"measurement": "SPOT peptide array binding signal intensity", "setting": "SpLsb1", "result": 463}, {"measurement": "SPOT peptide array binding signal intensity", "setting": "SpLsb4", "result": 852}, {"measurement": "SPOT peptide array binding signal intensity", "setting": "SpMyo1", "result": 723}, {"measurement": "SPOT peptide array binding signal intensity", "setting": "SpNbp2", "result": "≤ 0"}, {"measurement": "SPOT peptide array binding signal intensity", "setting": "SpPex13", "result": 9}, {"measurement": "SPOT peptide array binding signal intensity", "setting": "SpRvs167", "result": 1520}, {"measurement": "SPOT peptide array binding signal intensity", "setting": "SpSla1-D1-D2", "result": "≤ 0"}, {"measurement": "SPOT peptide array binding signal intensity", "setting": "SpSla1-D3", "result": "≤ 0"}]}]}
